Test results as given in publication PMC4336329 (PLoS ONE, 2015).
Screen size: about 310,000 compounds; about 2,200 (0.71%) showed an effect of 50% or more. Effects have a minus sign here. For the sample, strong results were picked, then their nearest neighbours and some compounds at random.

Molecular target: human ether-à-go-go-related gene (hERG) potassium channel (human, UniProt Q12809)
Test: primary screen, population patch clamp on CHO cells stably expressing hERG; higher = less effect of the substance

Chain of human ether-à-go-go-related gene (hERG) potassium channel (Q12809 whole entry, looked up): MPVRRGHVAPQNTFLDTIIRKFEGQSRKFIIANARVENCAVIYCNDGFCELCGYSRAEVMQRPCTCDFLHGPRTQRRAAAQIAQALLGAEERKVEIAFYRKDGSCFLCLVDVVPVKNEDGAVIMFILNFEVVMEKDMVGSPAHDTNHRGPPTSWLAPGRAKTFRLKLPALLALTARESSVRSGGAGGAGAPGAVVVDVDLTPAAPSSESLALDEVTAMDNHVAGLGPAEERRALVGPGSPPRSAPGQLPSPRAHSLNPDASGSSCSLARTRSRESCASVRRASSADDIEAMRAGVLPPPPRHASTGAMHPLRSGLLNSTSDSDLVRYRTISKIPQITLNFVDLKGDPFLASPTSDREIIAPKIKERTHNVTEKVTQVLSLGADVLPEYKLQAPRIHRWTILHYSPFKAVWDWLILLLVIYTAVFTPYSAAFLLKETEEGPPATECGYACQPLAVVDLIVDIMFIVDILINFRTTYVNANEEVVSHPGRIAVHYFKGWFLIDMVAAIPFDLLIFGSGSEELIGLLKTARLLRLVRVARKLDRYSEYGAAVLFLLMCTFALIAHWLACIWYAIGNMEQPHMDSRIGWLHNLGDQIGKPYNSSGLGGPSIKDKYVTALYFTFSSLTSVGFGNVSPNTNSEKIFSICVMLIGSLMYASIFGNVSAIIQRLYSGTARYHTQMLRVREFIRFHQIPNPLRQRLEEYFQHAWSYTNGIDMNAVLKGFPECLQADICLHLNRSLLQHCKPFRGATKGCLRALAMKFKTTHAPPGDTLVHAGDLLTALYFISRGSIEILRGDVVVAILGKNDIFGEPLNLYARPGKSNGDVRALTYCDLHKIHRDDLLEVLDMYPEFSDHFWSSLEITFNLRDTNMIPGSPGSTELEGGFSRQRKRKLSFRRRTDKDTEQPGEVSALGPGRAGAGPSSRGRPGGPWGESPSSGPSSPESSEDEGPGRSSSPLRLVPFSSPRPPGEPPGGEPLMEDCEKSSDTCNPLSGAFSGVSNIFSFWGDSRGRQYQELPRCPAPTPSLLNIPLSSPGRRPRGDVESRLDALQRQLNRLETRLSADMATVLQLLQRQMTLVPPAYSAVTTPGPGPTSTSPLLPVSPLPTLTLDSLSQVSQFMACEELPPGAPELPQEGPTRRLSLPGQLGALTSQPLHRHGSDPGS

SMILES	hERG current change (%, negative = inhibition) at 1uM
Cc1ccccc1OCC(=O)Nc1ccccc1C(=O)N1CCCCC1	-4.24%
Cc1ccc(S(=O)(=O)N2CCN(c3ccccc3)CC2)cc1C	12.5%
Clc1ccc(-c2csc(N3CCN(c4ccccc4)CC3)n2)cc1	6.51%
O=c1c([N+](=O)[O-])c(N2CCCC2)c2ccccc2n1-c1ccccc1	4.99%
Nc1nc(N2CCCCC2)nc(N2CCCCC2)n1	-78.5%
CCN(CC)S(=O)(=O)c1ccc(N2CCOCC2)c(NS(=O)(=O)c2cc(C(C)(C)C)ccc2C)c1	6.68%
Cc1nn(-c2ccccn2)c2c1-c1nc(N3CCOCC3)ncc1CC2	8.1%
CCCOC1OC(=O)c2c1ccc(OC)c2OC (stereo not drawn)	11.9%
C/C(=N/NC(=O)c1ccc(Br)o1)c1cccc(NC(=O)c2ccc(C)o2)c1	-58%
Cc1cccc(N2C(=O)NC(=O)/C(=C\c3cnn(-c4ccccc4)c3)C2=O)c1	12.6%
COc1cn(-c2ccccc2)nc1C(=O)OCC(=O)Nc1ccc(C)c(C)c1	12.1%
Cc1ccc(C(=O)c2c3ccc(C(F)(F)F)cc3[n+]([O-])n2CCC[NH3+])cc1.O=C([O-])C(F)(F)F	-64.4%
CN(C(=O)COC(=O)/C=C/c1ccc2ccccc2n1)C1CCS(=O)(=O)C1 (stereo not drawn)	12.9%
CC(=O)N1CCN(c2ccc(NC(=O)c3ccc(Cl)c([N+](=O)[O-])c3)cc2)CC1	5.32%
CN(CC(=O)Nc1cccc(S(=O)(=O)NC2=NCCCCC2)c1)Cc1ccc(C(C)(C)C)cc1.O=C(O)C(=O)O	12.9%
CC(=O)N1C(=O)C2(C(C#N)=C(N)Oc3c2c(C)nn3-c2ccccc2)c2ccccc21 (stereo not drawn)	11%
CC(Oc1ccc2ccc(=O)oc2c1)C(=O)NC1CCN(Cc2ccccc2)CC1 (stereo not drawn)	-38.3%
COc1ccc(CCN(C)C2CCCN(S(=O)(=O)c3ccccc3)C2)cc1OC (stereo not drawn)	-64.9%
COc1cn(-c2ccccc2)nc1C(=O)Nc1ccc(C)cc1Cl	11.4%

SMILES	hERG current change (%, negative = inhibition) at 1uM
O=C(Nc1c(C(=O)N2CCN(c3ccccn3)CC2)oc2ccccc12)c1cccc([N+](=O)[O-])c1	7.86%
O=C(Nc1nc(-c2cccs2)cs1)c1ccc(Cl)s1	-6.43%
CN(C)CCN(Cc1ccco1)C(=O)c1oc2ccccc2c1NC(=O)COc1ccccc1	-79.3%
COc1ccc(CN(C)CC(O)COC(c2ccccc2)c2ccccc2)c(OC)c1OC (stereo not drawn)	-43.6%
CCCN(CCC)CC(O)COc1ccc([N+](=O)[O-])cc1 (stereo not drawn)	-81.4%
CCN(CC(=O)NCc1ccc(F)cc1)C(=O)CN1CCN(c2ccccc2OC)CC1	-44.4%
COc1ccc(C(=O)C2CCN(C(=O)c3ccc(C)cc3)CC2)cc1	-47.7%
Cc1c(C(=O)OCC(=O)N2c3ccccc3CC2C)oc2ccccc12 (stereo not drawn)	14.6%
O=C(OCCN(CCOC(=O)c1ccncc1)S(=O)(=O)c1cccs1)c1ccncc1	-51.5%
COc1ccc(CNC(=O)c2cc3c(=O)n4cccc(C)c4nc3n(CC3CCCO3)c2=N)cc1 (stereo not drawn)	-83.8%
CC(=O)c1cc(CN2CCC(n3nccc3NC(=O)c3ccccc3C)CC2)cs1	-15.8%
O=C(c1cc(-c2ccccc2)on1)N1CCCc2ccccc21	8.2%
Cc1cccc(C)c1NC(=O)NC1(C(=O)NCc2ccncc2)CCCCC1	12.6%
O=C1NC(C(F)(F)F)(C(F)(F)F)N=C2SC=CN12	1.69%
CCC(=O)c1ccc(N2CCN(C(=O)c3ccc(F)cc3)CC2)c(F)c1	-10.2%
COc1ccccc1NC(=O)COC(=O)/C=C/c1ccc2c(c1)OCO2	9.01%
CC1(C)CC(NC(=O)C2CCN(S(=O)(=O)c3ccc(F)cc3)CC2)CC(C)(C)N1	16.9%
COc1cc2c(cc1OC)CN(Cc1cc(=O)n3c(-c4ccccc4)csc3n1)CC2	14.9%
O=C(NC1CC2CCCC(C1)N2Cc1ccccc1)c1ccc([N+](=O)[O-])cc1 (stereo not drawn)	-82.2%

SMILES	hERG current change (%, negative = inhibition) at 1uM
CCN(C(=O)CSc1nc2ccccc2c(=O)n1-c1ccc(C)cc1)C1CCS(=O)(=O)C1 (stereo not drawn)	1.16%
CCC(C)NCCCOc1ccc([N+](=O)[O-])cc1.O=C(O)C(=O)O (stereo not drawn)	-73.7%
Cc1ccc2nc3nc(NCC4CCCO4)c(C(=O)NC4CCCCC4)cc3c(=O)n2c1 (stereo not drawn)	-76.8%
Cc1[nH]c2ccc(C(=O)N3CCN(Cc4ccccc4)CC3)cc2c1C	0.829%
Clc1ccc(SCCCN2CCCCC2)cc1.O=C(O)C(=O)O	-24.5%
O=C(NCCCn1ccnc1)/C(=C\c1ccccc1F)NC(=O)c1ccccc1	-42.5%
CC1(C(=O)N2CCN(c3ccccc3)CC2)CC1(Cl)Cl (stereo not drawn)	10.3%
N#Cc1ccccc1OCCCNC1CCCC1.O=C(O)C(=O)O	2.23%
CN(CC#CC(O)(c1ccccc1)c1ccccc1)C(C)(C)C	-40.8%
CC1CCC(C(C)C)C(OC(=O)Cn2c(-c3ccc(Cl)cc3)[n+](C)c3ccccc32)C1.[Cl-] (stereo not drawn)	-58%
COC(=O)c1ccc(NC(=O)CCN2CCOCC2)cc1	6.71%
CCCN1C2CCCC1CC(NC(=O)c1cccc(Cl)c1)C2 (stereo not drawn)	-2.98%
COc1cc(OC)cc(C(=O)Oc2ccc(/C=N/Nc3nc4ccccc4s3)cc2OC)c1	0.482%
Cc1ccccc1C(=O)Nc1ccccc1C(=O)N1CCC(C)CC1	11.7%
CCOC(=O)C1(CCOc2ccccc2)CCN(Cc2cc(OC)ccc2OC)CC1	-60.1%
Cc1nonc1C(=O)N1CCCC(N2CCN(c3ccc(F)cc3)CC2)C1 (stereo not drawn)	-17.7%
CCOc1cc(N2CCOCC2)c(OCC)cc1NCC(=O)N1CCN(Cc2ccccc2)CC1.Cl	9.92%
Cc1cc(C(=O)N2CCCC(N3CCN(c4ccc(F)cc4)CC3)C2)no1 (stereo not drawn)	-19.1%
CCc1nc(SCC(=O)NC2CC2)c2c(C)c(C)sc2n1	-4.16%
